{
  "source": "PubChem BioAssay (EPA / NIEHS)",
  "note": "More than one record can exist for a structure, and the calls need not agree. Calls of active or inactive are those of the source. How the source made its calls: active means hit-call score of the fitted dose curve at least 0.9, where 1 is the maximum; inactive means score below 0.9.",
  "data": [
    {"read-out": "Pselectin, SELP (gene 6403)", "experiment": "BSK_4H_Pselectin: BioMAP Diversity Plus: 4H Assay for Pselectin Biomarker Activity (AID 2283026)", "conditions": "primary human endothelial cells (HUVEC); actives raise or lower the signal", "method": "BSK_4H is a cell-based, multiplexed-readout assay that uses umbilical vein endothelium, a human vascular primary cell, with measurements taken at 24 hours after chemical dosing in a 96-well plate.BSK_4H_Pselectin is an assay component measured in the BSK_4H assay. It measures P-Selectin antibody related to regulation of gene expression using ELISA technology.Data from the assay component BSK_4H_Pselectin was analyzed into 1 assay endpoint. This assay endpoint, BSK_4H_Pselectin, was analyzed with bidirectional fitting relative to DMSO as the negative control and baseline of activity. Using a type of binding reporter, gain or loss-of-signal activity can be used to understand changes in the signaling as they relate to the gene SELP. Furthermore, this assay endpoint can be referred to as a primary readout, because this assay has produced multiple assay endpoints where this one serves a signaling function. To generalize the intended target to other relatable targets, this assay endpoint is annotated to the cell adhesion molecules intended target family, where the subfamily is selectins.\nThe levels of cell surface (or secreted, indicated by the prefix \"s\") biomarker endpoints were measured by ELISA. Overt cytotoxicity to cells in confluent adherent cultures (all systems other than the BT system) was assessed by measuring total protein levels using sulforhodamine B (SRB) staining in parallel cultures at the time of biomarker measurements, indicated as SRB endpoints. For proliferation assays for adherent cell types, individual cell types are cultured at sub-confluence and relative cell numbers quantified by SRB staining at time points optimized for each system (48 h: 3C and CASM3C systems; 72 h: BT and HDF3CGF systems; 96 h: SAg system). SRB was performed by staining cells with 0.1% SRB after fixation with 10% TCA and reading wells at 560 nm.Viability and proliferation of PBMC (T cells) was quantified by Alamar Blue reduction for the SAg and BT systems. For PBMC viability (referred to as PBMC Cytotoxicity within the assay endpoint names), cells were plated (75,000/well in a 96-well plate) and then chemical samples added for 1 h before addition of activators, SEB and TSST-1 (20 ng/mL final concentration each). Cells were incubated for 90 h. Then, Alamar Blue (20 uL/well) (Invitrogen, Cat DAL1100) was added for 6 h, and the plates were read with a fluorescence microplate reader at 546/580 nm (excitation/emission). For PBMC proliferation, cells were plated and activated as above but incubated for only 16 h prior to addition of Alamar Blue. Plates were read after 6 h.", "values": [
      {"smiles": "NC(=O)C(F)(F)C(F)(F)C(F)(F)C(F)(F)C(N)=O", "outcome": "inactive"},
      {"smiles": "C[Si](Cl)(Cl)CCC(F)(F)C(F)(F)C(F)(F)C(F)(F)C(F)(F)C(F)(F)F", "outcome": "inactive"},
      {"smiles": "OCC(F)(F)C(F)(F)C(F)(F)C(F)(F)C(F)(F)C(F)(F)C(F)(F)C(F)(F)CO", "AC50": "9.58 µM (active)", "outcome": "inactive"},
      {"smiles": "O=C(O)C(F)(F)C(F)(F)C(F)(F)OC(F)(C(F)(F)F)C(F)(F)F", "outcome": "inactive"},
      {"smiles": "NS(=O)(=O)C(F)(F)C(F)(F)C(F)(F)C(F)(F)C(F)(F)C(F)(F)F", "outcome": "inactive"},
      {"smiles": "CCOC(C=C(C)CCC=C(C)C)OCC", "AC50": "30.2 µM (active)"},
      {"smiles": "Cc1cc(O)c(C(C)(C)C)cc1C(C)(C)C", "AC50": "5.32 µM (active)"},
      {"smiles": "C[C@]12CC[C@H]3C(=CCc4cc(O)ccc43)[C@@H]1CCC2=O", "outcome": "inactive"},
      {"smiles": "O=C(O)CCC(F)(F)C(F)(F)C(F)(F)F", "outcome": "inactive"},
      {"smiles": "OCC(O)CC(F)(F)C(F)(F)C(F)(F)C(F)(F)F", "note": "(stereo not given)", "outcome": "inactive"},
      {"smiles": "CCOC(=O)CC(=O)C(F)(F)C(F)(F)F", "outcome": "inactive"},
      {"smiles": "CC1=CC2C3C=CC(C3)C2C1C", "note": "(stereo not given)", "outcome": "inactive"},
      {"smiles": "O=C(O)C(F)(F)OC(F)(F)C(F)(F)OC(F)(F)C(F)(F)OC(F)(F)F", "outcome": "inactive"},
      {"smiles": "OCC(O)CC(F)(F)C(F)(F)C(F)(F)C(F)(F)C(F)(F)C(F)(F)C(F)(F)C(F)(F)F", "note": "(stereo not given)", "outcome": "inactive"},
      {"smiles": "O=C(O)C(F)(F)C(F)(F)C(F)(F)OC(F)(F)F", "outcome": "inactive"},
      {"smiles": "NC(=O)C(F)(F)C(F)(F)C(F)(F)C(F)(F)C(F)(F)C(F)(F)C(F)(F)F", "outcome": "inactive"},
      {"smiles": "OCC(F)(F)C(F)(F)C(F)(F)CO", "outcome": "inactive"},
      {"smiles": "OCCCCC(F)(F)C(F)(F)C(F)(F)C(F)(F)F", "outcome": "inactive"},
      {"smiles": "Cc1cnccn1", "outcome": "inactive"},
      {"smiles": "C=C(C)C(=O)OCC(F)(F)C(F)(F)C(F)(F)C(F)F", "outcome": "inactive"},
      {"smiles": "CCN(CC)c1ccc2c(c1)Oc1cc(N(CC)CC)ccc1C21OC(=O)c2ccccc21", "outcome": "inactive"},
      {"smiles": "FC(F)(F)C(F)(F)C(F)(F)C(F)(F)C(F)(F)C(F)(F)CC[Si](Cl)(Cl)Cl", "outcome": "inactive"},
      {"smiles": "O=C(O)C(F)(F)C(F)(F)C(F)(F)C(F)(F)C(F)(F)C(F)(F)C(F)F", "outcome": "inactive"},
      {"smiles": "O=C=NCc1cccc(CN=C=O)c1", "outcome": "inactive"},
      {"smiles": "FC(F)(F)C(F)(F)C(F)(F)C(F)(F)C(F)(F)C(F)(F)C(F)(F)CCI", "outcome": "inactive"},
      {"smiles": "CCN(CC)c1ccc(C=O)c(O)c1", "outcome": "inactive"},
      {"smiles": "CN(C(=O)C(F)(F)C(F)(F)C(F)(F)F)[Si](C)(C)C", "outcome": "inactive"},
      {"smiles": "COC(F)(C(F)F)C(F)(F)F", "note": "(stereo not given)", "outcome": "inactive"},
      {"smiles": "Cc1cc(C)c(O)c(C(C)(C)C)c1", "AC50": "20 µM (active)"},
      {"smiles": "OCC(F)(F)C(F)(F)C(F)(F)C(F)(F)C(F)(F)C(F)(F)CO", "outcome": "inactive"},
      {"smiles": "FC(F)(F)C(F)(F)C(F)(F)CC1CO1", "note": "(stereo not given)", "outcome": "inactive"},
      {"smiles": "CCN(CCO)S(=O)(=O)C(F)(F)C(F)(F)C(F)(F)C(F)(F)C(F)(F)C(F)(F)C(F)(F)C(F)(F)F", "AC50": "19.1 µM (active)", "outcome": "inactive"},
      {"smiles": "NCC(F)(F)C(F)(F)C(F)(F)C(F)(F)C(F)(F)C(F)(F)F", "outcome": "inactive"},
      {"smiles": "CCN(CC)c1ccc(N=Nc2ccccc2)cc1", "AC50": "11.3 µM (active)"},
      {"smiles": "O=S(=O)(Cl)C(F)(F)C(F)(F)C(F)(F)C(F)(F)C(F)(F)C(F)(F)C(F)(F)C(F)(F)F", "outcome": "inactive"},
      {"smiles": "O=C(F)C1(F)C(F)(F)C(F)(F)C(F)(F)C(F)(F)C1(F)F", "outcome": "inactive"},
      {"smiles": "OC(O)C(F)(F)C(F)(F)F", "outcome": "inactive"},
      {"smiles": "C=CC(=O)OCCC(F)(F)C(F)(F)C(F)(F)C(F)(F)F", "outcome": "inactive"}
    ]}
  ]
}
